{"source": "PubChem BioAssay AID652040", "about": "(Broad Institute, 2013)", "note": "Measured potencies and affinities stand elsewhere. Unmarked numbers belong to inactive results.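 The calls were made as follows: active = falling luciferase signal whose fitted half-maximal concentration is at most twice the top tested dose; inconclusive = flat inhibition between 30 and 70% or a poor curve fit; inactive = the rest.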"}
{"experiment": "off-target signal loss in HeLa-CEM21 co-culture – HeLa F-luc CTL cells, cherry-picked, counter-screen for HIV-1 Env fusion inhibitor project, dose response (AID 652040);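 also: 0% = median of neutral control wells and -100% = doxycycline 40 µg/mL wells; more negative values mean stronger loss of luciferase signal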", "details": "HeLa-F-luc CTL cells with CEM21, firefly luciferase counterscreen; series mostly up to 35 µM; activity change, negative = inhibition: at the top concentration"}
{"smiles": "Cc1cc(C(=O)N2CCC(C(=O)O)CC2)c(C(F)(F)F)o1", "activity change, negative = inhibition": "-4.57%"}
{"smiles": "COc1ccc(-c2nnc(Nc3nc4c(OC)cccc4s3)o2)cc1", "activity change, negative = inhibition": "9.73%"}
{"smiles": "COc1ccc(-c2cn3c(C)c(C(=O)Nc4cccc(NC(C)=O)c4)sc3n2)cc1", "activity change, negative = inhibition": "19.2% [at 16 µM]"}
{"smiles": "Cc1cccc(N2CCN(C(=O)CCCSc3nc4ccccc4[nH]3)CC2)c1C", "activity change, negative = inhibition": "1.12%"}
{"smiles": "COc1ccc(OCC(=O)Nc2ccccc2N2CCCCC2)cc1", "activity change, negative = inhibition": "-18.9%"}
{"smiles": "COc1ccc(CCCC(=O)NCCc2ccccc2)c(C)c1", "activity change, negative = inhibition": "23.1%"}
{"smiles": "CCN(CC)CCN(C(=O)c1cc(Cl)sc1Cl)c1nc2cc3c(cc2s1)OCO3", "activity change, negative = inhibition": "35.2%"}
{"smiles": "COc1ccc(C)cc1NC(=O)CCNS(=O)(=O)c1ccc2c(c1)CC(C)N2C(C)=O", "note": "(configuration not stated)", "activity change, negative = inhibition": "8.94%"}
{"smiles": "O=C(NNS(=O)(=O)c1ccc(F)cc1F)C1Cc2c(ccc3ccccc23)O1", "note": "(configuration not stated)", "activity change, negative = inhibition": "14.4%"}
{"smiles": "O=C(Nc1ccc(S(=O)(=O)N2CCN(Cc3ccccc3)CC2)cc1)c1cnccn1", "activity change, negative = inhibition": "16.4%"}
{"smiles": "CCN1C(=O)[C@H]2[C@@H](c3ccc(C(F)(F)F)cc3)N[C@]3(CCCN(Cc4ccccc4)C3=O)[C@H]2C1=O", "activity change, negative = inhibition": "40.7%"}
{"smiles": "Cc1ccc(NS(=O)(=O)c2cc(C(=O)N(C)C3CCN(C)CC3)ccc2Cl)cc1Cl", "activity change, negative = inhibition": "11.1%"}
{"smiles": "CCOc1ccccc1C(=O)NCC(=O)NNC(=O)CN(C)S(=O)(=O)c1ccc(Cl)cc1", "activity change, negative = inhibition": "-20%"}
{"smiles": "c1coc(CNc2c3c(nc4ccccc24)CCC3)c1", "activity change, negative = inhibition": "24.5%"}
{"smiles": "Cc1nc2ccccc2c2oc(C(=O)NCc3ccc4c(c3)OCO4)cc12", "activity change, negative = inhibition": "36%"}
{"smiles": "Cc1ccc(NC(=O)c2ccc(CN3CCc4ccccc4C3)cc2)cc1", "activity change, negative = inhibition": "60.7%"}
{"smiles": "C[C@@H]1CN([C@H](C)CO)S(=O)(=O)c2ccc(C#Cc3cccc(F)c3)cc2O[C@@H]1CN(C)C(=O)CN1CCOCC1", "activity change, negative = inhibition": "40%"}
